Test results reported in PubChem BioAssay.

Tests used:
[1] = biological target: Tumor necrosis factor receptor superfamily member 10B (Homo sapiens) (UniProt O14763); test: viability loss of caspase-8 NB7 cells with TRAIL – with/without TRAIL, luminescence panel, confirmation (AID 651596); conditions: NB7 neuroblastoma + caspase-8, TRAIL sensitization, NB7 Caspase-8, with TRAIL, mean of runs, at 10 µM, stronger effect = higher value
[2] = as above; conditions: NB7 neuroblastoma + caspase-8, without TRAIL, NB7 Caspase-8, without TRAIL, mean of runs, at 10 µM

Chain of Tumor necrosis factor receptor superfamily member 10B (Homo sapiens) (O14763 whole entry, looked up): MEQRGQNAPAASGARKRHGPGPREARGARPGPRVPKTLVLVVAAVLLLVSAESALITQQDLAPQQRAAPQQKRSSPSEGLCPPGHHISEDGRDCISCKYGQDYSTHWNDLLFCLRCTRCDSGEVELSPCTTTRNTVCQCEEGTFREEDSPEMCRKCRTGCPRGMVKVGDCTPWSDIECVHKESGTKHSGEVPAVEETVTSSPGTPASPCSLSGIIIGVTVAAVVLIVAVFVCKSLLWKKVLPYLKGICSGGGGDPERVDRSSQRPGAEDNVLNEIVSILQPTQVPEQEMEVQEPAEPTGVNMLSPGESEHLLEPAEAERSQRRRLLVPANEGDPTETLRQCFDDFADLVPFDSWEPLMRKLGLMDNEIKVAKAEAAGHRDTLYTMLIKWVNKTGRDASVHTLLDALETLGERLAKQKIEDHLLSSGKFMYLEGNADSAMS

Row | SMILES | activity [1] | activity [2]
1 | Nc1nc2ccccc2n1C(=O)c1ccccc1 | 87.9% | 85.9%
2 | O=c1[nH]c(/C=C/c2ccccc2Cl)nc2ccccc12 | 75.5% | 65.7%
3 | Cc1ccc(NC(=O)Cn2ncc(Cl)c(Cl)c2=O)cc1S(=O)(=O)N1CCCCC1 | 86.5% | 99.5%
4 | Nc1c(N(CCC2=CCCCC2)C(=O)COc2ccc(F)cc2Cl)c(=O)[nH]c(=O)n1Cc1ccccc1 | 88.3% | 79.4%
5 | N#Cc1nc(Nc2cccc(Cl)c2)c2ncn(C3CCCC3)c2n1 | 76.7% | 57.3%
6 | C#CCN(C[C@@H]1[C@@H](OC(=O)NCCCCCC)[C@@H](OC(=O)NCCCCCC)Cn2c(=O)ccc(=O)n21)S(=O)(=O)c1ccc(C)cc1 | 96.2% | 92.3%
7 | Nc1c(-c2ccccc2)cnc2c(-c3ccccc3)cnn12 | 73.7% | 77.2%
8 | CC(C)N1CCc2c(sc(NC(=O)c3ccc([N+](=O)[O-])o3)c2C(N)=O)C1 | -2.23% | 93.5%
9 | Cn1cnc(Sc2ncnc3nc[nH]c23)c1[N+](=O)[O-] | 62.5% | 72.5%
10 | O=[N+]([O-])c1ccc(Sc2ccncn2)c([N+](=O)[O-])c1 | 16.8% | 65.8%
11 | Cc1ccc(NC(=S)c2nc3ccccc3s2)cc1 | 30.7% | 33.8%
12 | O=C(Nc1nc2cc3c(cc2s1)OCCO3)c1ccc([N+](=O)[O-])o1 | 63.8% | 84.1%
13 | COc1ccc(C2C(O)C(c3c[nH]c4ccccc34)=NN2C(=O)CCl)cc1 (configuration not stated) | 99.2% | 99.2%
14 | Cc1cc(-c2csc3nc[nH]c(=S)c23)cc(C)c1C | 79.3% | 74.9%
15 | CCOC(=O)c1nn(-c2ccc3c(c2)CCN3C(C)=O)cc1O | 47% | 47.6%
16 | COc1ccccc1NC(CC(=O)c1ccccc1)C(=O)OCC(=O)c1ccc(C)cc1 (configuration not stated) | 65% | 69%
17 | CC[C@@H](C)[C@H](CNC)NC[C@@H](Cc1cccc2ccccc12)NCCc1cccc(C(F)(F)F)c1 | 86.9% | 97.8%
18 | O=C(Nc1ccc(NC(=O)C2CCCCC2)cn1)c1ccco1 | 76.2% | 80.6%
19 | O=C(NCC1CC1)c1ccc2c3n(nc2c1)-c1ccccc1CO3 | 89.8% | 89.5%
20 | Cc1ccc(/C=C/C2=NN(C)C(=O)CC2)cc1 | 46.6% | 40.1%
21 | CCC(C(=O)O/N=C(\N)c1ccccc1)c1ccccc1 (configuration not stated) | 81.9% | 81.6%

Row | SMILES | activity [1] | activity [2]
22 | O=C(Nc1nc(=O)c2ccccc2s1)c1ccc(Cl)cc1 | 66.1% | 72.6%
23 | CCCCn1c(SCC(=O)Nc2nnc(CC)s2)nc2c1c(=O)n(C)c(=O)n2C | 68% | 70.1%
24 | Cc1ccc(Nc2nc(N)nc(CCl)n2)cc1 | 98.9% | 97.5%
25 | CCC(C(=O)O/N=C(\N)c1ccc(C)cc1)c1ccccc1 (configuration not stated) | 65.2% | 77.5%
26 | COc1ccc(C(=O)Nc2ccccc2C(=O)N/N=C/c2ccncc2)cc1OC | 97.7% | 96.3%
27 | c1ccc(-c2cnc(-c3ccccc3)nn2)cc1 | 64.9% | 68.4%
28 | Cc1cc(C)cc(N2C(N)=NC(N)=NC2c2cccc(Cl)c2)c1 (configuration not stated) | 57.8% | 74.3%
29 | O=C(N/N=C\c1ccc(CNS(=O)(=O)c2ccc(Cl)cc2)o1)C(=O)Nc1ccc(Oc2ccccc2)cc1 | 79.5% | 91.1%
30 | COc1cccc(C(=O)Nc2ccc(NC(=O)C(C)(C)C)cn2)c1 | 79.7% | 83%
31 | CC(C)C[C@H](NC(=O)c1nc[nH]c1C(=O)N[C@@H](CCCCNC(=O)OC(C)(C)C)C(=O)OC(C)(C)C)C(=O)OC(C)(C)C | 84.7% | 68.1%
32 | C[C@H](NC(=O)c1ncn2c1c(=O)[nH]c1ccc(Br)cc12)c1ccccc1 | 27.2% | 7.95%
33 | C=CCn1c(C)cc(C(=O)COC(=O)c2n[nH]c(=O)c3ccccc23)c1C | 74.4% | 57.4%
34 | CCC(=O)Nc1cc2nn(-c3ccc(OC)cc3)nc2cc1C | 62.5% | 61.8%
35 | O=C(Nc1ccc(N2CCN(C(=O)c3ccccc3)CC2)cc1)c1cc2ccccc2o1 | 70.8% | 50.3%
36 | Fc1cccc(/C=N/Nc2nncc3ccccc23)c1 | 79.5% | 78.8%
37 | CC1(C)N=C(N)N=C(N)N1c1cccc(CC(=O)Nc2ccccc2)c1 | 77.8% | 85.3%
38 | Cc1ccc(C(=O)Nc2ccc3ccccc3n2)cc1 | 58.6% | 58.2%
39 | CCc1ccc(NC(=O)c2cnn3ccccc23)cc1 | 59.4% | 58.6%
40 | Cc1c(P(=S)(c2ccccc2)c2ccccc2)[n+]2ccccc2n1C/C=C/c1ccccc1 | 83.3% | 56.9%
41 | CCC(=O)Nc1ccc(C(=O)Cn2ncc(Cl)c(Cl)c2=O)cc1 | 99.4% | 99.3%
